Measured values taken from PubChem BioAssay AID602141 (Sanford-Burnham Center for Chemical Genomics, 2011).
About 1,300 (0.36%) of roughly 360,000 compounds were called active. The list comes from a sample in which actives are over-represented; it also holds similar structures and randomly drawn compounds. Values without a mark were called inactive.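 Rule for the calls: active = corrected activity change at or below -50% at 5 µM; inactive = the rest.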

Test: cytotoxicity in KKLEB CF airway cells, primary screen, cytotoxicity control for CF NF-kB inhibitor project, cell-based, uHTS, fluorescence assay plates (AID 602141)
Settings: KKLEB CF airway cells viability, ATPlite luminescence, overnight, at 5 µM, active compounds read low
Work on `Cc1c(Oc2cc(NN3CCCCC3)c([N+](=O)[O-])cc2[N+](=O)[O-])cccc1[N+](=O)[O-]` yielded an activity change (cytotoxicity) of -5.7%.
With `Cc1nn(Cc2ccccc2Cl)c(Cl)c1C(=O)OC(C(=O)NC(N)=O)C(C)C` (stereo not given) the activity change (cytotoxicity) was -1.6%.
With `O=c1[nH]c2ccccc2n1C1CCN(C(c2ccnc3ccccc23)c2nnnn2Cc2ccccc2)CC1` (stereo not given) the activity change (cytotoxicity) was -13.5% [cells stimulated with P. aeruginosa culture filtrate].
In the case of `CC12CCC(O)CC1CCC1C2CCC2(C)C(C(=O)CC(O)C(F)(F)F)CCC12` (stereo not given), the activity change (cytotoxicity) is reported as 3.6% [cells stimulated with P. aeruginosa culture filtrate].
For `CC(=O)OC1C2(CC3N4C(=O)C5(CO)SSC4(CC31O)C(=O)N5C)OC(C)C(C)(C)C2=O` (stereo not given), the activity change (cytotoxicity) was -95% [cells stimulated with P. aeruginosa culture filtrate] (active).
For `C[C@]12CC[C@H](O)C[C@H]1CC[C@@H]1C2CC[C@]2(C)[C@@H](C3=CC(=O)OC3)[C@@H](O)C[C@]12O` (stereo not given in full), the activity change (cytotoxicity) was -53.3% [cells stimulated with P. aeruginosa culture filtrate] (active).
Work on `Cc1ccc2c(c1)C1CN(C)CCC1N2C(=O)Cn1nnc(-c2ccccc2F)n1` (stereo not given) yielded an activity change (cytotoxicity) of 2%.
For `CCCCCCCCCCCCn1ccc(=N)cc1`, the activity change (cytotoxicity) was -61.1% (active).
In the case of `O=c1[nH]c2ccccc2n1C1CCN(C(c2ccccc2)c2nnnn2Cc2ccccc2)CC1` (stereo not given), the activity change (cytotoxicity) is reported as -106% [cells stimulated with P. aeruginosa culture filtrate] (active).
Compound `Cc1ccc(CN2CCCC(C(=O)c3ccc4c(c3)OCO4)C2)cc1C` (stereo not given) has an activity change (cytotoxicity) of -12.8%.
Compound `C[C@@]1([C@@H](NP(=O)(c2ccccc2)c2ccccc2)c2ccccc2)C[C@H]1CCO` has an activity change (cytotoxicity) of 15%.
Compound `c1ccc(C2NCc3ccccc3-n3cccc32)cc1` (stereo not given) has an activity change (cytotoxicity) of -7.9%.
In the case of `CSCCC(c1nnnn1C(C)(C)C)N1CCC(n2c(=O)[nH]c3ccccc32)CC1` (stereo not given), the activity change (cytotoxicity) is reported as -1.4% [cells stimulated with P. aeruginosa culture filtrate].
In the case of `CC1=C(C(=O)Nc2ccccc2)SCCO1`, the activity change (cytotoxicity) is reported as -58.9% (active).
`CCc1nc2ccccc2c(=O)n1-c1cccc(OC)c1` showed an activity change (cytotoxicity) of -1.5%.
For `COC1C(O)C(C)OC(OC2CCC3(C=O)C(CCC4C3CCC3(C)C(C5=CC(=O)OC5)CCC43O)C2)C1O` (stereo not given), the activity change (cytotoxicity) was -58.4% [cells stimulated with P. aeruginosa culture filtrate] (active).
Work on `CCC(C)n1c(O)c(/C=N/Nc2nc3c(c(=O)n(C)c(=O)n3C)n2C)c(=O)[nH]c1=S` (stereo not given) yielded an activity change (cytotoxicity) of -14.1%.
For `COCCNC(=O)CN1C2CCC1CC(O)(c1cccnc1)C2` (stereo not given), the activity change (cytotoxicity) was 1.5%.
With `c1cncc(CNCCc2c[nH]c3ccccc23)c1` the activity change (cytotoxicity) was 7.7%.
Work on `COc1ccc(NC(=O)c2cn(CCC#N)nc2-c2ccc([N+](=O)[O-])cc2)cc1` yielded an activity change (cytotoxicity) of -13.1%.
With `CCOc1cccc(=NC2CCCCC2)c2c(C)[nH]c(C)c12` the activity change (cytotoxicity) was 4.1%.
Compound `CC(=O)NCC1=C(c2ccc3ccccc3c2)C[C@@H]2CC[C@H]1N2Cc1ccco1` has an activity change (cytotoxicity) of -7.6%.
Compound `O=C(CSC1c2ccccc2-c2ccccc21)N/N=C/c1ccccc1` has an activity change (cytotoxicity) of 11.7%.
In the case of `CC1([N+](=O)[O-])COP(=O)(Nc2ccc(F)cc2)OC1` (stereo not given), the activity change (cytotoxicity) is reported as 8.2% [cells stimulated with P. aeruginosa culture filtrate].
Work on `CC1=C(C(=O)Nc2ccccc2)S(=O)(=O)CCO1` yielded an activity change (cytotoxicity) of -6%.
Work on `O=c1[nH]c(CN2CC=C(c3ccccc3)CC2)nc2scc(-c3cccs3)c12` yielded an activity change (cytotoxicity) of 0.9%.
With `COC(=O)C1=C(c2ccc(Cl)c(C(F)(F)F)c2)C[C@@H]2CC[C@H]1N2C(=O)NC(C)C` the activity change (cytotoxicity) was -0.4% [cells stimulated with P. aeruginosa culture filtrate].
Compound `CC(Cc1ccccc1)NCCC(c1ccccc1)c1ccccc1` (stereo not given) has an activity change (cytotoxicity) of -16.7%.
With `Cc1ccc(C(C)C)c(OCC(=O)N2CCN(CC(=O)N3CCOCC3)CC2)c1` the activity change (cytotoxicity) was -1.3% [cells stimulated with P. aeruginosa culture filtrate].
Work on `CCc1cccc2c(C#N)cn(CC(=O)N3CCOCC3)c12` yielded an activity change (cytotoxicity) of 3.2%.
